GIRK2 act: activators of NPY4-receptor-primed GIRK2 channels, summary, cell-based, HEK293, thallium flux | G protein-activated inward rectifier potassium channel 2 (Homo sapiens), P48051 | HEK293 GIRK2/NPY4 cells, thallium flux fluorescence | activation (% efficacy), % for hits at 37.5 µM | 34,000 tested, under 10 active | AID 1259324, 2017;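 active = primary screen hit, no activity in plain HEK293 cells, and in GIRK2-only cells above 5% efficacy rising with concentration; inactive = the rest, including fluorescent compounds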;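 note: efficacy is normalized control-subtracted fluorescence 15 s after thallium addition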
AMPAR-TARP mod: modulators of GluA2-stargazin AMPA receptor complexes, primary screen, cell-based, membrane potential dye. Voltage-dependent calcium channel gamma-2 subunit (Mus musculus) + Glutamate receptor 2 …. HEK293 GluA2+stargazin, membrane potential dye (FDSS), glutamate EC50; hits were called plate by plate, in both directions. calls only at 30 µM. actives 3.5% (n = 40,000). AID 1259245, 2017;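 active = any of four per-well response measures lying three or more SD from its plate-wide compound average, in either direction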
Numbers without * were called inactive; i = inactive; x = no result given; + = active, no number; ! = not active in a repeat. The sample as a whole holds a higher share of hits than the screen did.

SMILES | GIRK2 act | AMPAR-TARP mod
COc1ccc(C(=O)NCC(c2cccc(OC)c2)N2CCOCC2)cc1 (stereo unspecified) | i | i
Cn1c(C(F)(F)F)nn(CCNC(=O)C2(c3ccc(Cl)cc3)CCCC2)c1=O | i | i
CC(C)C(=O)Nc1ccc(S(=O)(=O)NCC2CCN(S(=O)(=O)C3CC3)CC2)cc1 | i | i
CCOC(=O)C(C)Sc1c(C)cnc2c1c(=O)n(C)c(=O)n2C (stereo unspecified) | i | i
COc1cccc2cc(-c3nnc(NC(=O)c4ccco4)o3)oc12 | x | i
O=C(NCC1CCN(c2ncccn2)CC1)C1COc2ccccc2O1 (stereo unspecified) | i | i
CN(Cc1nc2ccccc2n1Cc1cccc(Cl)c1)C(=O)c1ccco1 | i | x
Cc1cc(C)c2c(n1)nn1c(N3CCN(CCOc4ccc(Cl)cc4)CC3)cc(C)nc21 | x | i
O=C(NCc1cccs1)Nc1ccc(Cl)c(N2CCCS2(=O)=O)c1 | i | i
C/C=C\C(=O)Nc1cc(-c2ccco2)nn1CCO | i | i
COc1cc(/C=C2\SC(=S)N(c3ccc(O)c(C(=O)O)c3)C2=O)ccc1O | x | i
Cn1c(=O)c2cc(C(=O)Nc3ccccc3F)sc2n(C)c1=O | i | +
O=C(NCC1(O)CCc2ccccc21)c1cc(Cl)ccc1Cl (stereo unspecified) | i | x
COc1ccc(-c2ccc(=O)n(CCCC(=O)Nc3ccc(F)c(Cl)c3)n2)cc1OC | i | i
c1csc(C2=NN=C(N3CCNCC3)SC2)c1 | i | i
CCS(=O)(=O)N1CCN(c2ccc(Nc3cccc(C)n3)nn2)CC1 | i | +
Cc1ccccc1C(=O)NCC(O)(c1ccccc1)C1CC1 (stereo unspecified) | x | i
Cc1cccc(NC(=O)Cn2cccc(-c3nc(-c4ccc(Br)cc4)no3)c2=O)c1 | i | i
COc1ccc(-c2nc3c4ccccc4nc(=S)n3[nH]2)cc1 | i | i
COc1ccc(CCS(=O)(=O)NCC2CCN(Cc3cccs3)CC2)cc1 | i | x
COc1cccc(OCC(=O)NCC(C)(O)c2ccc(-c3ccccc3)cc2)c1 (stereo unspecified) | i | +
CCOC(=O)c1ccccc1NC(=O)Cn1cc(-c2ccccc2)c2ncn(CCOC)c(=O)c21 | i | +
CC(C)(C)n1nc2c(c1-n1cccc1)CN(C(=O)c1cc3ccccc3oc1=O)C2 | i | +
O=C(Nc1ccccc1)C(=O)Nc1ccc([N+](=O)[O-])cc1 | x | i
O=C(Nc1ccc(N2CCCS2(=O)=O)cc1)c1cccc(Cl)c1 | x | i
SMILES | GIRK2 act | AMPAR-TARP mod
O=[N+]([O-])c1ccc(O)c(/C=C/c2ccc3cccc(O)c3n2)c1 | x | i
Cc1cc(C)c2c(n1)nn1c(N3CCN(Cc4ccccc4)CC3)cc(C)nc21 | i | +
O=C(Cc1cccs1)N1CCN(c2ccc(-c3ccccn3)nn2)CC1 | i | +
CCOc1ccc2ccccc2c1C(=O)Nc1ccc(CC(=O)NC2CC2)cc1 | i | i
COc1ccc(-c2ccc(=O)n(CCCNC(=O)Nc3ccccc3F)n2)cc1 | i | i
CCOC(=O)c1cn[nH]c1S(=O)(=O)Nc1ccc(C(N)=O)cc1 | i | i
CS(=O)(=O)c1ccc(Nc2nc(CC(=O)Nc3ccccc3C(N)=O)cs2)cc1 | i | i
CC(C)N1CCc2c(sc(NC(=O)c3nc4ccccc4s3)c2-c2nc3ccccc3s2)C1 | x | i
COc1ccc(OCCCN2C(=O)C3(OCCCO3)c3cccc(C)c32)cc1 | i | +!
Cc1onc(-c2ccccc2Cl)c1C(=O)N1CCC(c2ccsc2)CC1 | i | +
Cc1cc(C)n(-c2ccc(=O)n(CC(=O)Nc3cc4ccccc4oc3=O)n2)n1 | i | i
CC(=O)Nc1ccc(C(=O)NCCNC(=O)COc2ccccc2)cc1 | i | i
O=C(CCSc1ccc(Cl)cc1)Nc1nnc(-c2ccccn2)o1 | i | i
O=C(Cc1cc(-c2ccc(F)cc2)on1)Nc1ccc(C(F)(F)F)cc1 | i | i
CN(C)c1ccc(C(=O)Nc2nnc(-c3cccs3)o2)cc1 | x | +
O=C(Cc1ccc(F)cc1)Nc1ccc(CC(=O)N2CCOCC2)cc1 | i | i
CSc1ccccc1NC(=O)C(=O)NCC1CCN(C2CCCC2)CC1 | i | +
COc1cc(CN2CCC(COCc3ccccc3)CC2)cc(OC)c1 | i | +
CC(CCc1ccccc1)NC(=O)Cc1csc(Nc2ccccc2)n1 (stereo unspecified) | i | +
O=C(c1ccncc1)N1CCN(c2ccc(-c3ccc(F)cc3)nn2)CC1 | i | i
O=C(Nc1nnc(-c2cccs2)o1)c1ccc2c(c1)CCCC2 | x | i
CCCS(=O)(=O)Nc1ccc(C)c(N2CCCC2=O)c1 | i | i
COc1ccc(-c2nn(C)c(=O)c3ccccc23)cc1CNC(=O)COc1cccc(C)c1 | x | +
CCOC(=O)c1ccc(NC(=O)c2ccn(C)n2)cc1 | i | i
COc1ccc(Cl)cc1NC(=O)Cn1ncn2nc3c(c2c1=O)CCCC3 | i | +
SMILES | GIRK2 act | AMPAR-TARP mod
CCN1CCN(C(=O)CCn2c(=S)[nH]c3ccccc3c2=O)CC1 | x | i
Cc1cc(C(C)(C)C)cc(S(=O)(=O)Nc2c(C)n(C)n(-c3ccccc3)c2=O)c1C | x | +
O=C(Nc1nnc(-c2cccs2)o1)c1cc(Cl)ccc1Cl | x | i
Cn1c(=O)c2c(nc(N3CCOCC3)n2CCSc2ncccn2)n(C)c1=O | x | +
COc1ccccc1NC(=O)N1CCN(c2ccc3nnc(-c4ccco4)n3n2)CC1 | i | i
O=C(CN1CCC(COCc2ccccc2)CC1)Nc1cccnc1 | i | i
COc1ccc(-c2ccc(OCCNS(=O)(=O)c3cc(C)c(OC)cc3C)nn2)cc1 | i | i
Cc1cc(C)c(S(=O)(=O)NCCC(N)=O)cc1N(C)S(C)(=O)=O | x | i
CCC(C)NC(=O)c1cc2cc(Br)cc(OC)c2oc1=O (stereo unspecified) | i | i
COc1cc(/C=C/C(=O)O)cc(S(=O)(=O)N2CCC(C(=O)O)CC2)c1OC | x | i
COc1cccc2sc(NC(=O)c3ccc(S(=O)(=O)N(C)C4CCCC4)cc3)nc12 | i | +
COc1ccc(N2CC(NC(=O)c3ccccc3C(F)(F)F)CC2=O)cc1 (stereo unspecified) | x | +
CCOC(=O)N1CCN(C(=O)c2nn(-c3ccc(F)cc3)cc2OCC)CC1 | i | i
COc1cccc(C(=O)Nc2ccc3c(c2)CCCN3C(=O)C2CC2)c1 | x | i
COCC(C)(O)CNC(=O)c1ccccc1C(F)(F)F (stereo unspecified) | i | i
CCOC(=O)c1oc2cc(OCC#N)ccc2c(=O)c1-c1ccc(OC)cc1 | x | i
O=C(NCCc1c[nH]c2ccccc12)C1CCCN(c2ccc(-n3ccnc3)nn2)C1 (stereo unspecified) | i | i
